TDP1 inh = TDP1 (human) enzyme inhibition; AID 485290; recombinant TDP1, AlphaScreen DNA substrate cleavage; Potency, µM (top dose mostly 130 µM), for inactives: top-dose activity change, negative = inhibition, most hits filed as inhibitors; Q9NUW8; 0.28% of 350,000 active; further: potency means the concentration at half of the fitted maximal effect; on the % scale 0 is the no-effect control and ±100 the full control effect; nearly all actives have a fitted effect of over 40% in size
Target sequence (Q9NUW8 whole entry, looked up): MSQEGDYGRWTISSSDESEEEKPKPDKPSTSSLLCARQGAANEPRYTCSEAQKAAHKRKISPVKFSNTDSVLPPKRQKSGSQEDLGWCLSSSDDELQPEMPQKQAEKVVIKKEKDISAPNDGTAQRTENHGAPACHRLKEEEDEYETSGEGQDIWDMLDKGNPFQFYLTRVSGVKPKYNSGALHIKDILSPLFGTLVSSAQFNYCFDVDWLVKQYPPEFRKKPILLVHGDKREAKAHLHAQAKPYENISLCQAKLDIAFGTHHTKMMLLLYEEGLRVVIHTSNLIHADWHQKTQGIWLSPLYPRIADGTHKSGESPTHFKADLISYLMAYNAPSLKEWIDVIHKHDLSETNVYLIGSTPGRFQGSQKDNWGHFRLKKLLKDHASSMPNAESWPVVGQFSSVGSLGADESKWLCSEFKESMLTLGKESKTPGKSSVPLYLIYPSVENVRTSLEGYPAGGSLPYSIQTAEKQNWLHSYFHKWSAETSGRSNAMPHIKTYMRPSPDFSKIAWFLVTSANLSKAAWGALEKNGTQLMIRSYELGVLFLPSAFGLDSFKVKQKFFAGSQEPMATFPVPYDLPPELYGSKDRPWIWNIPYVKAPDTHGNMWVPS
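Recombinant E. coli-expressed Tdp1 (1 nM) preincubated with compound 15 min at RT, then 5'-biotin/3'-phosphotyrosine-FITC DNA substrate (15 nM) added for 5 min. AlphaScreen beads (10 ug/ml) added, 10 min RT; tyrosine-FITC cleavage read as signal loss.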
TDP1 cell noCPT = qHTS for Inhibitors of human tyrosyl-DNA phosphodiesterase 1 (TDP1): qHTS in cells in absence of CPT; DT40 Tdp1-/- hTDP1 cells, no CPT, ATP luminescence, 48 h; Potency, µM (highest dose often 46.2 µM), for the others: at the top dose activity change, negative = growth inhibition, usual class: inhibitors; 15% of 420,000 active; AID 686978, 2013; further: potency means the concentration at half of the fitted maximal effect; on the % scale 0 is the no-effect control and ±100 the full control effect; nearly all actives have a fitted effect of over 55% in size
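Compound effects on proliferation are scored in DT40 Tdp1-/-;hTDP1 cells in the absence of CPT. ATP levels (CellTiter-Glo luminescence) are recorded after a ≥48 hr, 37 °C incubation.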
IL1B secr inh = blocks inflammasome-driven IL-1 beta release; THP-1 LPS/ATP IL-1B secretion, AlphaLISA, 16 h; active compounds read low; activity change, % at 57.5 µM; 4.7% of 360,000 active; in the data active means activity change below about -50%; inconclusive means mostly about -30% to -49%; further: on the % scale 0 is the no-effect control and ±100 the full control effect
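THP-1 cells pretreated 1 hr with compounds (up to 57.5 uM final), then stimulated with LPS (250 ng/mL final) plus ATP (1.25 mM final); secreted IL-1B measured by AlphaLISA after 16 hr, decreased signal indicating inhibition.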
HepG2 viability = HepG2 cytotoxicity, counter-screen for TGF-b inhibitors. HepG2 CAGA-GFP viability, ATP luminescence, 18 h. Potency, µM (titrated, usually from 46.1 µM), for inactives: top-dose activity change, negative = cytotoxicity, actives largely listed as cytotoxic. 0.76% of 410,000 active. AID 588856; further: potency means the concentration at half of the fitted maximal effect
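HepG2 CAGA-GFP cells (1000/well, DMEM with 1% FBS) received compound, then TGF-beta at 500 pg/mL final, and were incubated 18 hours at 37 degrees C. Viability was read by CellTiter-Glo luminescence. Media-only wells were set as complete cell-killing and DMSO as no toxicity.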
TGFb inhibitor = inhibitors of TGF-b signaling. 1.2% of 410,000 active. HepG2 CAGA-GFP TGF-b/SMAD3 reporter, GFP fluorescence, 18 h; TGF-beta stimulated, 500 pg/mL final. AID 588855. Potency, µM (series often up to 46.1 µM), inactives show at the highest dose activity, negative = inhibition, most hits filed as inhibitors; further: potency means the concentration at half of the fitted maximal effect; on the % scale 0 is the no-effect control and ±100 the full control effect; nearly all actives have a fitted effect of over 65% in size
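Inhibition was scored as loss of TGF-beta-induced (500 pg/mL final, 18 hours, 37 degrees C) GFP in HEPG2 cells carrying a CAGA-GFP reporter, in DMEM with 1% FBS. Well GFP was summed per cell; Activity was normalised to unstimulated and stimulated DMSO wells, then concentration-response fitting.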
TDP1 cell CPT = DT40-hTDP1 cell growth loss with CPT; Potency, µM (top dose mostly 46.2 µM), for the others: at the top dose activity change, negative = growth inhibition, actives largely listed as inhibitors; 12% of 420,000 active; chicken DT40 Tdp1-/-;hTDP1 cells + 20 nM CPT, ATP luminescence, 48 h; further: potency means the concentration at half of the fitted maximal effect; on the % scale 0 is the no-effect control and ±100 the full control effect; nearly all actives have a fitted effect of over 55% in size
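Chicken DT40 Tdp1-/- cells complemented with human TDP1, 400 cells/well, exposed to compounds plus 20 nM camptothecin for at least 48 h at 37 C; viability read as ATP content by CellTiter-Glo luminescence.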
An asterisk follows results filed as active; ? = inconclusive; . = no result given; [ ] = remark or other dose. An excerpt weighted towards active compounds, which were near 18% of everything screened. Unless noted, the call rests on the fitted dose curve; in most records, active means well fitted curve in the direction sought with a large enough effect; inconclusive means small, poorly fitted or top-dose-only effect, or another doubt; inactive means no such curve, though single readings can be large; an effect the other way counts as inactive or inconclusive.

SMILES	TDP1 inh	TDP1 cell noCPT	IL1B secr inh	HepG2 viability	TGFb inhibitor	TDP1 cell CPT
COc1ccc(NC(=O)CN(C)S(=O)(=O)c2ccc3[nH]c4c(c3c2)CCCC4)cc1Cl	11%	?	.	-21%	?	23µM*
Cc1cc(C(=O)COC(=O)c2n[nH]c3ccccc23)c(C)n1CC1CCCO1 (stereo not drawn)	6%	?	6	-21%	-4%	-19%
O=C(/C=C/c1cccnc1)/C=C/c1cccnc1	4%	0.58µM*	-93*	6.3µM*	3.5µM*	1µM*
N#Cc1sc(NCc2ccccc2)nc1Cl	-2%	-12%	-8	4%	-1%	-9%
COC(=O)Cc1cc(=O)oc2cc(O)ccc12	7%	-8%	-70*	12%	6%	-1%
CCN1CCN(C(=O)c2ccc3c(c2)N(Cc2cccc(Cl)c2)C(=O)c2ccccc2S3=O)CC1 (stereo not drawn)	-1%	21µM*	.	-30%	-30%	?
Cc1nn2c(N3CCN(C)CC3)cc(C(C)(C)C)nc2c1-c1ccccc1	3%	?	-87*	-157%	?	?
COc1ccc(S(=O)(=O)Nc2c(C(=O)O)[nH]c3ccc(OC)cc23)cc1	10%	19%	71	-4%	5%	6%
COc1ccc(NC(=O)c2ccccc2N(Cc2ccccc2)S(C)(=O)=O)c(OC)c1	.	?	-10	-16%	0%	23µM*
Cc1ccc(O)c(-c2cc(C(F)(F)F)[nH]n2)c1	2%	?	1	-36%	?	?
C=C1CC[C@H](O)CC1=C/C=C1\CCC[C@]2(C)[C@@H]([C@H](C)CC[C@@H](O)C(C)(C)O)CC[C@@H]12	.	24µM*	.	.	.	?
Cc1ccc(-c2cc(C(=O)N3CCOCC3)c3ccccc3n2)cc1	-3%	-11%	16	-29%	19%	3%
Cc1cccc(N2CCN(C(=O)C(C)n3nc(C)n4c(cc5occc54)c3=O)CC2)c1C (stereo not drawn)	3%	18µM*	-1	1%	-7%	?
COC(=O)c1ccc(COc2ccccc2/C=C(\C#N)C(=O)Nc2c(C)cc(C)cc2C)cc1	1%	10µM*	-79*	-41%	?	8.2µM*
CCOc1ccc(CCNC(=O)C2CCCN(S(=O)(=O)N(C)c3ccc(F)cc3)C2)cc1 (stereo not drawn)	-5%	21µM*	.	-37%	?	21µM*
Cc1cc(NC(=O)c2ccc(Cl)cc2)ccc1NC(=O)c1ccccc1Cl	5%	-23%	-21	-20%	-3%	?
OC(CNCc1ccco1)Cn1c2ccccc2c2ccccc21 (stereo not drawn)	1%	?	?	18µM*	?	?
Cc1c(C(=O)N2CC3CCC2C3)sc2ncnc(NCc3ccco3)c12 (stereo not drawn)	.	-27%	.	.	.	7%
CCN(CC)CCN(C(=O)c1cc2ccccc2cc1OC)c1nc2ccc(F)cc2s1	13%	?	-59*	-17%	?	18µM*
O=C(NNC(=O)c1ccco1)c1ccccc1	-1%	-12%	4	-3%	10%	-14%
CCc1ccc(NC(=O)Cn2c(=O)n(Cc3ccc(C)cc3)c(=O)c3cccnc32)cc1	-4%	-11%	.	-2%	-16%	?
COc1ccccc1NC(=O)CC1S/C(=N/N=C(\C)C2CCCCC2)NC1=O (stereo not drawn)	3%	-20%	60	-16%	-21%	-26%
Cc1ccc(N(C(=O)CNC(=O)c2ccco2)C(C(=O)NCC2CCCO2)c2ccccc2)cc1C (stereo not drawn)	.	21µM*	-18	-26%	-6%	-29%
CN(C)/C=N/c1nc2c(ncn2C2CC(O)C(CO)O2)c(=O)[nH]1 (stereo not drawn)	2%	-1%	.	5%	-2%	-14%
CCCCNc1ccc(C(CC(N)=O)NC(=O)Cc2cccc3ccccc23)cc1[N+](=O)[O-] (stereo not drawn)	2%	-21%	-1	-6%	-5%	-7%
SMILES	TDP1 inh	TDP1 cell noCPT	IL1B secr inh	HepG2 viability	TGFb inhibitor	TDP1 cell CPT
Cc1cc(/C=C\c2ccccc2)nc2ccccc12	-4%	-23%	-52*	-39%	-20%	-7%
Cc1cc(C)c2oc(C(=O)Nc3nc4ccc(Cl)cc4s3)cc(=O)c2c1	1%	7%	.	-1%	-4%	9%
CCCNC(=O)C(Cc1ccccc1)NC(=O)c1ccccn1 (stereo not drawn)	0%	-20%	1	13%	35%	-20%
CC1(C)OC(=O)C2(Cc3cc([N+](=O)[O-])ccc3N3CCCCCC32)C(=O)O1 (stereo not drawn)	.	-11%	.	5%	2%	-6%
COc1ccccc1CNC(=O)CN1C(=O)COc2ccc(S(=O)(=O)N3CCCCC3)cc21	6%	?	-8	6%	4%	?
CC(C)c1ccc(NC(=O)C2(C)Cc3c(-c4cccc(C(N)=O)c4)ccnc3O2)cc1 (stereo not drawn)	.	?	-69*	-38%	26%	?
COc1ccc(CN2C(=O)C(Cc3ccccc3)Nc3ncnc(N4CCCCC4)c32)cc1 (stereo not drawn)	.	?	-14	-4%	-1%	?
COc1ccc(-c2cc(C(=O)N3CCC3)c3ccccc3n2)cc1OC	5%	-5%	-2	8%	-1%	-7%
OC(c1ccccc1)(c1nc(-c2ccc(Cl)cc2)cs1)C(F)(F)F (stereo not drawn)	.	?	1	16µM*	?	?
C/C(Nc1ccc(Cl)cc1)=C1/CCOC1=O	.	-1%	1	-26%	0%	-12%
CCOC(=O)c1cc2c(=O)n3cccc(C)c3nc2n(Cc2ccco2)c1=NC(=O)c1ccc(C)cc1	.	-5%	-4	18%	0%	-3%

Source: PubChem BioAssay
